The text below walks through data of the supplement of paper PMC12632987.

In all, about 4,500 sequences were measured (“median log2 fold change of GCK-ALFA target abundance (FLAG IP / Myc IP barcode read proportion)”: median about 0.078, lowest 2% from about -0.6 on). Shown is part of a subset that was picked to be rich in the lowest values.

B1: GBRAP_160_4784 (protein)
chain: MERVEKVAKRFREAAKRALELSKGETAENRANIVDVELGSAILELEEEGLLNDEEEEVAAEVRDELVAEILANPNLTDEELKALLEKAVEELRKRLEELE
B2: GBRAP_160_4344 (protein)
chain: SEEKEKLLKFVDEEFEEAIELIKGESIEQRKVIISGTFGEILMELSESPIISDELEDEVREIEDELLEYLDKNPDLSEEEIKELIKEAREKVKEAIEKHT
B3: GBRAP_35_5576 (protein)
chain: EDKEMLLETVEDLAEATIEAIKEGDVDLAIALLKAFLRTAKLAVEELENDLEALEKIAELLKKVIEEIKKHLADNPEMQKLLKELEKLLKEVKEKAEKVK
B4: GBRAP_35_5577 (protein)
chain: EDEEMLLETVEDLAEATIEAIKEGNLDLAIALLKAFLRTAKIAIEDLKNNKEALEKIAELLEKVIEEIKKYLSDNPEVQELKKELEELLKEAKEKLKKVK
B5: GBRAP_52_5857 (protein)
chain: SSARMRALAEELLALRLAGKEEELEARVKELVATLSEEEILALLEELAALAKEADKEGAEAILDVAELLADEAEEAGFDEDELSYALAEVAAAAYKQLQK
B6: GBRAP_128_3469 (protein)
chain: MTEEAVERTRKILEEMKKASPEEARELFKELFEWLLTLPLEVVEAVVEEIEKHLPELSAEKLEILAEVADEAMPKATPEKAALLADLRSSALLEAEKLEE
B7: GBRAP_35_5506 (protein)
chain: DSMSTIADMLVATIDDTVLAIPDLDVETAVQISRQLIRSAREVAEDLKDDPEGLKRLRDSMERLRDALVKHYGDNPLAQEAIKEIDELIKELEERIKEAE
B8: GBRAP_128_3267 (protein)
chain: MNPEVVAYAEAFVEKLKAAGPEEAKKLADELMEKLKTMSLEEVEQFVEVLEKKLKELSVEKLEILADAARKHRDEFSPEKANLVAGLEVEALNEAVEKEE
B9: GBRAP_160_3969 (protein)
chain: SEEVEKLLKEIDEIFEEAKEMIVGESFENRLTIVRVAVGEVLLLLSENPLVSDEAEDKVDEIGDELIATIEANPDLTEEEIKELIDKAEEEIKKIIKEDA
B10: GBRAP_125_3096 (protein)
chain: HMEEILEALKLLAKALGFSEEEAEELARLAANSSVKQTLYALFAAEGYEELADLVEKLTEEQAKEVLLELAKWLKENPNASKEEVVKKAKELAKKALAKA
B11: GBRAP_160_4666 (protein)
chain: MEELEKLMKELEEIAKEAVEMTKGQSHEERVAIIRVMKGEIILELEESKIATDEVVDYADELGDELIAYVAANPDLTEEELQELLDKMLKEIEEKLKEEL
B12: GBRAP_128_3471 (protein)
chain: AVEEARKRTEEIMEKMKEANDEEFKKLAEELAEWLLTLPVEEVEAAVEVIKEHLPELSAEKLEILADVLDKAMPKATPEKAALFADVRSEALLLAEEKEE
B13: GBRAP_166_4959 (protein)
chain: SLEEVRARLEAALAAFEAEGASLSLEERRDRLVEIAELLGEAARAGLPREELLEAAVRLLLLARAAGLSPAFVEAALVNIAGLPVELVDEALARAEALAA
B14: GBRAP_26_5483 (protein)
chain: REREILDELEAKVKAILADEPAEVRAAVVAEAIDALIEFAEVVEANINDEEKIEKAKKEALEEMRKFLEDLGIPEDKREKVVKALAEALEKVEKAIKEEA
B15: GBRAP_160_4794 (protein)
chain: SERIEKVAEIFREEAERALEMARGETVEERVAIFDVELGSAIMEAIEEGLLNDEEEDIAIEVRDELVEEVRRNPELTEEELRELARRKIEELRERLEELE
B16: GBRAP_9_7151 (protein)
chain: MEELFKKVKEILEDAFEEVKEVVPEEVKPIVDEKREEVLKRLEELAKDPNVTKEELKEEAKELVDEFEEAIKEKVDEETAKMVEAIALTAKLEIEEVAEE
B17: GBRAP_160_4217 (protein)
chain: MELVEKLVEIVREEFEEALELIEGESEEERRVILDVAVGNVILEAMEIPGVTDEMEEVVEEKSRELAEELLEARDKSEEERRKLIEERVEELREELEKLE
B18: GBRAP_160_4215 (protein)
chain: DEIVEKLVEIAREEFEEALELIEGESEEERRVILDVAVGNVILEASEIPGVTDEMEETVDRMSEELARELLEAAGESEEERRALIEERTEELRKELKKLA
B19: GBRAP_160_4218 (protein)
chain: MELVKKLVEIVREEFEEALELIEGESPEERRVILDVAVGNVILESMEIEGVTDEMEETVEEMSEELAEELLEAADESPEERRELIEERVEELEKELKKLE
B20: GBRAP_160_4516 (protein)
chain: SPKLERIEKLVEEARERIIEVIDEGDVEAAITVAAVEFGEVIMEIAEDESMSDEAEDAAAEIRDKLVEELKKAKDASKEEKKKIVEEKSKELIEKLKKLS

GABARAP, O95166, sequence (O95166 whole entry, the tested form may be a part): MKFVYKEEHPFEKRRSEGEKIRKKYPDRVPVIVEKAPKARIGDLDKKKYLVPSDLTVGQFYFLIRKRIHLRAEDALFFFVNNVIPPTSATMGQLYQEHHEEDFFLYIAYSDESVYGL

The target in this experiment is GABARAP, O95166. As to the kind of experiment: median log2 fold change of GCK-ALFA target abundance (FLAG IP / Myc IP barcode read proportion) (log2 ratio); each designed protein is fused to an ALFA-tag nanobody in HEK293 cells to bring the named protein to FLAG-tagged glucokinase (GCK); Myc marks an untargeted standard; higher = target protein stabilised (more abundant). The following applies: target protein: 3xFLAG-MCP-GCK-ALFA reporter; HEK293 landing pad (RPLP). A digest of the protocol:
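An ALFA-nanobody-fused binder library was recombined into HEK293 landing-pad cells and induced with 2 μg mL^−1 doxycycline. Cells were transfected with a plasmid expressing a FLAG-tagged target and a Myc-tagged standard. After 48 h, lysates underwent anti-FLAG and anti-Myc immunoprecipitation, and circular RNA barcodes were reverse transcribed, amplified and sequenced. Target abundance is the per-binder median log2 ratio of FLAG to Myc barcode read proportions. Barcodes needed ≥10^−7 proportion in both replicates, binders ≥3 barcodes per replicate, and a 10^−6 pseudocount was added; the two replicates were pooled.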
Take B1: the “median log2 fold change” value turned out to be 0.242.
As for B2, the “median log2 fold change” value is -0.232.
For B3 the value was -1.27; for B4, 0.248.
For B5 the value was -0.305.
Take B6: the “median log2 fold change” value came to 0.314.
For B7 the value was -0.631; for B8, 0.119.
Then B9, with -0.61; and B10, with 0.229.
Then B11, with -1.11; and B12, with 0.298.
B13: the “median log2 fold change” value stood at 0.117.
For B14, the “median log2 fold change” value is 0.341.
Then B15, with 0.169; and B16, with 0.225; and B17, with -0.6.
Then B18, with -0.331; and B19, with -0.299; and B20, with 0.404.
